These results are taken from PubChem BioAssay (NCI).

Structures are written as SMILES. About 83,000 compounds went through this panel and 20% of them were active in at least one assay; those are over-represented in the sample as a whole.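 How to read the values: 0–100, growth inhibition (40 = 60% inhibited); 0, no net growth; -100 to 0, cell death (-40 = 40% of starting cells died; -100 = all dead).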 Values without a mark were called inactive. Activity calls are given as the source filed them. Rule for the calls: active = growth percent below 10; inactive = the rest.

Test systems include SR leukemia; RPMI-8226 leukemia; OVCAR-5 ovarian; OVCAR-4 ovarian; SK-OV-3 ovarian; IGROV1 ovarian; OVCAR-3 ovarian; HS 578T breast; NCI/ADR-RES ovarian.
What all share (assay): NCI-60 one-dose screen, 48 h (100 = growth as untreated, 0 = no growth, -100 = all killed)
Details in all cases: 10 µM unless noted

As to `Cc1ccc(NC(=O)Cn2c(Br)nc3c2c(=O)n(C)c(=O)n3C)cc1`, the growth is 12% with SR leukemia; 38.5% in the test on RPMI-8226 leukemia; 27.9% in the test with OVCAR-5 ovarian; -44.9% (active) in the test with OVCAR-4 ovarian; 5.9% (active) with SK-OV-3 ovarian; 33.1% in the test with IGROV1 ovarian. Also, the growth with OVCAR-3 ovarian was -19.8% (active); in the test on HS 578T breast, 8.55% (active); in the test on NCI/ADR-RES ovarian, 4.04% (active).

As to `CCN1C(=O)N(CC)C2C1NN=c1s/c(=C3\C(=O)N(CCC(C)C)c4ccccc43)c(=O)n12` (centres undefined), the growth in the test with SR leukemia is 16.7%; in the test on RPMI-8226 leukemia, 17%; in the test with OVCAR-5 ovarian it was 34.1%; with OVCAR-4 ovarian it was 45.5%; in the test on SK-OV-3 ovarian it was 43.7%; with IGROV1 ovarian, 19.4%. In addition, the figures for the growth in the test on OVCAR-3 ovarian, in the test on HS 578T breast and with NCI/ADR-RES ovarian were 3.23% (active), 15% and 8.98% (active), respectively.

For `CN(C)c1ccc(-c2nc(-c3ccccc3)c(-c3ccccc3)[nH]2)cc1`, the growth is 88.2% in the test on SR leukemia; 90% in the test on RPMI-8226 leukemia; 122% in the test with OVCAR-5 ovarian; 94% in the test with OVCAR-4 ovarian; 83.1% in the test with SK-OV-3 ovarian; 91.6% in the test on IGROV1 ovarian. Moreover, the growth in the test with OVCAR-3 ovarian is 114%; in the test with HS 578T breast, 103%; in the test on NCI/ADR-RES ovarian, 95%.

As to `CCc1ccc(CCC(=O)Nc2ncc(Cc3cc(Cl)ccc3Cl)s2)o1`, the growth was 15.3% in the test on SR leukemia; 12.3% in the test with RPMI-8226 leukemia; 24.5% in the test on OVCAR-5 ovarian; 50.3% with OVCAR-4 ovarian; 34% with SK-OV-3 ovarian; 23.5% with IGROV1 ovarian. The results for the growth in the test with OVCAR-3 ovarian, with HS 578T breast and with NCI/ADR-RES ovarian were -2.36% (active), 7.65% (active) and -3.44% (active), respectively.

With `Nc1[nH]n2cc(-c3ccc(F)cc3)nc2c1N=Nc1ccc(S(N)(=O)=O)cc1`, the growth with SR leukemia was 66.5%; in the test on RPMI-8226 leukemia, 73.2%; in the test with OVCAR-5 ovarian it was 90.7%; in the test on OVCAR-4 ovarian, 80.9%; in the test on SK-OV-3 ovarian, 73.9%; with IGROV1 ovarian, 61.9%. The growth in the test on OVCAR-3 ovarian was 78.7%; in the test with HS 578T breast, 66.8%; in the test with NCI/ADR-RES ovarian, 105%.

In the case of `C=C1C(=O)O[C@H]2[C@H]1CC/C(COC(=O)c1ccc(C(=O)O)s1)=C\CC[C@@]1(C)O[C@@H]21`, the growth was -12.8% (active) with SR leukemia; -25.9% (active) in the test on RPMI-8226 leukemia; 48.6% in the test with OVCAR-5 ovarian; 35.2% with OVCAR-4 ovarian; 96.6% in the test with SK-OV-3 ovarian; -26.8% (active) in the test with IGROV1 ovarian. Besides, the growth in the test on OVCAR-3 ovarian was 0.215% (active); in the test with HS 578T breast it was 37.6%; in the test on NCI/ADR-RES ovarian it was 42%.

Turning to `COC(=O)c1c2c(n3ccccc13)C(=O)c1ccccc1C2=O`, the growth in the test on SR leukemia is 38.7%; in the test with RPMI-8226 leukemia, 68.3%; with OVCAR-5 ovarian, 116%; with OVCAR-4 ovarian, 77.3%; in the test with SK-OV-3 ovarian it was 94.8%; in the test with IGROV1 ovarian, 57.5%. The growth in the test with OVCAR-3 ovarian was 55.7%; in the test on HS 578T breast, 73.7%; with NCI/ADR-RES ovarian it was 65.4%.

As for `COc1cc(-c2nc3sccn3c2-c2ccnc(NCCNS(=O)(=O)c3ccc(Cl)cc3)n2)ccc1F`, the growth in the test with SR leukemia is 34.5%; with RPMI-8226 leukemia, -18.9% (active); in the test with OVCAR-5 ovarian, 112%; in the test with OVCAR-4 ovarian, 21.3%; in the test on SK-OV-3 ovarian it was 54.4%; in the test on IGROV1 ovarian it was 41.8%. In addition, the values for the growth in the test with OVCAR-3 ovarian, in the test with HS 578T breast and with NCI/ADR-RES ovarian were 43.1%, 49.5% and 13.7%, respectively.

In the case of `CN(Cc1cnc2nc(N)nc(N)c2n1)c1ccc(C(=O)NC(CCC(=O)O)C(=O)O)cc1Br` (centres undefined), the growth is 34.1% in the test with SR leukemia; 54.3% with RPMI-8226 leukemia; 27.7% in the test on OVCAR-5 ovarian; 75% in the test with OVCAR-4 ovarian; 45.3% with SK-OV-3 ovarian; 40.9% in the test with IGROV1 ovarian. Moreover, the growth in the test with OVCAR-3 ovarian is 53.8%; with HS 578T breast, 96.7%.

As to `Cn1cc(-c2ccc(-c3cn(C)c4ccc(Cl)cc34)[nH]2)c2cc(Cl)ccc21`, the growth in the test with SR leukemia is -13% (active); in the test on RPMI-8226 leukemia, 7.74% (active); with OVCAR-5 ovarian, -14.1% (active); in the test on OVCAR-4 ovarian, -57.7% (active); with SK-OV-3 ovarian, -53.5% (active); in the test on IGROV1 ovarian, -45.9% (active). For the same molecule, the results for the growth in the test with OVCAR-3 ovarian, with HS 578T breast and in the test on NCI/ADR-RES ovarian were -84% (active), -28.6% (active) and -22.5% (active), respectively.

For `Cc1cccc(N2CCC(=O)NC2=S)c1`, the growth in the test with SR leukemia is 121%; in the test with RPMI-8226 leukemia, 117%; in the test with OVCAR-5 ovarian, 105%; in the test on OVCAR-4 ovarian, 107%; in the test with SK-OV-3 ovarian it was 107%; in the test with IGROV1 ovarian, 103%. Also, the growth in the test with OVCAR-3 ovarian was 110%; with HS 578T breast, 107%; in the test with NCI/ADR-RES ovarian, 105%.

As to `O=C1/C(=C2\SC(=S)N(C3CC3)C2=O)SC(=S)N1C1CC1`, the growth in the test with SR leukemia was 105%; in the test with RPMI-8226 leukemia, 102%; in the test with OVCAR-5 ovarian it was 98.5%; in the test with OVCAR-4 ovarian, 97.2%; in the test with SK-OV-3 ovarian, 109%; with IGROV1 ovarian, 95.5%. The growth in the test with OVCAR-3 ovarian was 107%; in the test on HS 578T breast it was 97.4%; in the test on NCI/ADR-RES ovarian it was 102%.

With `COc1cccc(CNc2c3ccccc3nc3ccccc23)c1`, the growth in the test with SR leukemia was 8.36% (active); in the test on RPMI-8226 leukemia, 16.7%; in the test on OVCAR-4 ovarian it was 43.6%; with SK-OV-3 ovarian, 54.7%; with IGROV1 ovarian, 28.3%; with OVCAR-3 ovarian, 54.8%. Also, the growth was 55.6% in the test on HS 578T breast and 37.5% in the test with NCI/ADR-RES ovarian.

Regarding `O=C1/C=C/[C@@H](O)[C@@H]2C[C@@H](O)C[C@H]2/C=C/CCC[C@H](CCO)O1`, the growth in the test on SR leukemia is 9.21% (active); in the test with RPMI-8226 leukemia, 14.7%; with OVCAR-5 ovarian, 16.1%; with OVCAR-4 ovarian it was 27.8%; in the test with SK-OV-3 ovarian, 30.8%; in the test with IGROV1 ovarian, 17.9%. The growth with OVCAR-3 ovarian is -46.9% (active); in the test with HS 578T breast, 29.4%.

`COc1ccc(-c2cc(-c3ccccc3)nc(N3CCN(CCNc4ccnc5cc(Cl)ccc45)CC3)n2)cc1`: the growth was 7.06% (active) in the test on SR leukemia; -28.2% (active) in the test with RPMI-8226 leukemia; 48.2% in the test on OVCAR-5 ovarian; -27.6% (active) with OVCAR-4 ovarian; 112% in the test with SK-OV-3 ovarian; -74% (active) in the test with IGROV1 ovarian. In addition, the growth in the test with OVCAR-3 ovarian is 7.81% (active); in the test with HS 578T breast, 66.4%; in the test with NCI/ADR-RES ovarian, -63.2% (active).

For `Nc1ncnc2c1N=C(c1ccc3c(c1)OCO3)CC(c1cccc(Nc3ccnc4cc(C(F)(F)F)ccc34)c1)N2` (centres undefined), the growth in the test on SR leukemia is 23.3%; with RPMI-8226 leukemia, 5.05% (active); in the test with OVCAR-5 ovarian it was 108%; in the test on OVCAR-4 ovarian it was 89.2%; in the test on SK-OV-3 ovarian it was 80.2%; in the test on IGROV1 ovarian, 84.2%. Moreover, the growth was 95.1% in the test with OVCAR-3 ovarian, 85.8% with HS 578T breast and 88.3% in the test with NCI/ADR-RES ovarian.

For `CCOC(=O)C(=CNc1cnc(Nc2ccc(N3CCOCC3)cc2)nc1Oc1ccc(OC)cc1)C(=O)OCC`, the growth with SR leukemia is 31.6%; in the test with RPMI-8226 leukemia it was 42.2%; in the test on OVCAR-5 ovarian, 71.5%; in the test with OVCAR-4 ovarian it was -43.1% (active); in the test on SK-OV-3 ovarian it was 55.5%; with IGROV1 ovarian, 26.8%. The growth in the test with OVCAR-3 ovarian was -9.17% (active); with HS 578T breast, 35%; in the test on NCI/ADR-RES ovarian, 54.4%.

With `Cc1ccc(S(=O)(=O)Oc2ccc3sc4cccc(NCCN(C)C)c4c(=O)c3c2)cc1`, the growth in the test on SR leukemia is -19.4% (active); in the test on RPMI-8226 leukemia, -48.2% (active); in the test with OVCAR-5 ovarian, -92.4% (active); in the test with OVCAR-4 ovarian it was -69.8% (active); in the test on SK-OV-3 ovarian, -93.2% (active); in the test on IGROV1 ovarian, -79.6% (active). Also, the growth was -95.4% (active) in the test with OVCAR-3 ovarian, -58.3% (active) in the test with HS 578T breast and -90.7% (active) with NCI/ADR-RES ovarian.
